Screens deposited in PubChem by National Center for Advancing Translational Sciences (NCATS).
Hits are enriched below; roughly 12% of the tested compounds scored in any of these assays.
Sfp PPTase inh – blocks B. subtilis Sfp PPTase activity | hit rate 3.5% among 310,000 | AID 1490 | Potency, µM, for the others: largest response in the series, negative = inhibition, hits mostly inhibitors | Biochemical Sfp PPTase activity, qHTS;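 also: the enzyme is Sfp with the accession as filed and its product quenches rhodamine fluorescence; 0% = enzyme reaction without inhibitor and -100% = no enzyme wells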
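Compounds were incubated with enzyme (final 15 nM) for 15 min at room temperature before substrate addition started the reaction. Fluorescence at 525 nm excitation, 598 nm emission was recorded immediately and after 30 minutes.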
BAZ2B inh – inhibitors of human BAZ2B bromodomain | Q9UIF8 | AlphaScreen BAZ2B-H3K14Ac peptide displacement | Potency, µM (titrated, usually from 114 µM), inactives show at the top dose activity change, negative = inhibition, actives largely listed as inhibitors | hit rate 4.4% among 360,000 | AID 504333; also: % is scaled to controls: 0 for no effect and ±100 for the full control effect; nearly all actives have a fitted effect of over 60% in size
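AlphaScreen displacement of biotin-H3(5-23)K14Ac peptide (50 nM final) from BAZ2B (50 nM final) in PBS pH 7.4, 0.01% Tween-20; complex preformed 30 min RT, then compounds (top 110 uM) 30 min RT, beads 20 min dark.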
HP1b chromo inh – HP1-beta chromodomain-methylated histone interaction inhibition | Potency, µM (top dose mostly 114 µM), for inactives: at the top dose activity change, negative = inhibition, usual class: inhibitors | AID 540317 | P83916 | hit rate 0.56% among 390,000 | AlphaScreen HP1-beta / biotin-H3K9me3 peptide binding; also: nearly all actives have a fitted effect of over 70% in size
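HP1-beta protein (50 nM final) preincubated 30 min at room temperature with biotinylated H3(1-18)K9me3 peptide (50 nM) in PBS pH 7.4, 0.01% Tween-20, then compound added for 30 min. AlphaScreen streptavidin donor/nickel chelate acceptor beads (10 ug/mL final), 30 min dark, luminescence read.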
JMJD2A Tudor – JMJD2A Tudor domain (human) inhibition; O75164; AlphaScreen JMJD2A-Tudor / H3K4me3 peptide binding; Potency, µM (titrated, usually from 114 µM), for inactives: top-dose activity change, negative = inhibition, actives largely listed as inhibitors; hit rate 4.4% among 390,000; AID 504339; also: % is scaled to controls: 0 for no effect and ±100 for the full control effect; nearly all actives have a fitted effect of over 50% in size
G9a inh – G9a (human) methyltransferase inhibition. Q96KQ7. Potency, µM (top dose mostly 102 µM), without a hit: at the highest dose activity, negative = inhibition, hits mostly inhibitors. G9a H3K9 monomethylation, AlphaScreen, 2 h. hit rate 8.8% among 350,000; also: % is scaled to controls: 0 for no effect and ±100 for the full control effect; nearly all actives have a fitted effect of over 75% in size
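Quantitative HTS format: methyltransferase activity on a biotin-tagged H3K9 peptide is measured by AlphaScreen, using a rabbit anti-monomethyl-H3K9 antibody with streptavidin donor and anti-IgG acceptor beads. Final levels are 20 nM enzyme, 500 nM peptide, 20 uM SAM; 2 h RT.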
The depositor's hits bear a star; ? = inconclusive; · = no result given; [ ] = remark or other dose. Calls follow the shape of the dose curve; as a rule, active = well fitted curve in the direction sought with a large enough effect; inconclusive = small, poorly fitted or top-dose-only effect, or another doubt; inactive = no such curve, though single readings can be large; an effect the other way counts as inactive or inconclusive. Potency is read from the fitted curve at half-maximal effect.

SMILES	Sfp PPTase inh	BAZ2B inh	HP1b chromo inh	JMJD2A Tudor	G9a inh
COc1ccc(C)c2sc(N(CCCN(C)C)C(=O)c3ccc(S(=O)(=O)N(C)C)cc3)nc12	-11.4%	·	24.1%	-1.3%	?
O=C(c1ccc([N+](=O)[O-])cc1[N+](=O)[O-])n1cnc2ccccc21	79.4µM*	-4.1%	26.7%	-21.8%	?
Cc1ccc(CNC(=O)C2COc3ccccc3C2)cc1 (configuration not stated)	·	19.2%	54.8%[57 µM]	-14.1%	9.0%[59 µM]
COc1cc(OC)c(OC)cc1CN1CCN(Cc2ccco2)CC1	-9.4%	79.4µM*	-10.8%	22.4µM*	35.5µM*
O=C(CSc1ccccc1C(=O)O)NCc1ccc(Cl)cc1	-0.5%	-0.7%	21.7%	-3.5%	15.9%
Cc1c(/C=C(\CC(=O)O)c2nc3ccccc3s2)cc(C#N)n1C	?	-35.1%	-7.8%	-5.1%[11.4 µM]	?
CCNc1nc(NCC)nc(OCCOC(=O)Nc2ccccc2)n1	11.7%	-0.6%	51.7%	6.6%	14.4%
COc1cccc(/C=N/N2CCN(C3c4ccccc4-c4ccccc43)CC2)c1O	7.0%	-37.1%	9.2%	?	35.5µM*
O=C(CN1C(=O)C2CCCCN2C(=O)c2ccccc21)Nc1ccc(F)cc1 (configuration not stated)	22.6%	-15.9%	64.1%	-10.7%	6.8%
c1nnc(NC2=NCCC2)s1	?	-3.8%	-6.2%	8.91µM*	?
CNC(=O)N(O)C1N(/N=C/c2ccccc2O)C(=S)SC1(C)C (configuration not stated)	44.7µM*	-7.0%	38.1%	-13.8%	·
CCS(=O)(=O)c1ncc(Cl)c(C(=O)Nc2ccc(C)cc2)n1	?	?	25.0%	-7.5%	·
Cc1c[n+]([O-])n(-c2ccc(C(=O)O)cc2)n1	4.0%	56.2µM*	6.0%	?	?
O=C(CN1CCCC1)N1CCCC(c2ccc(F)cc2)c2ccc(F)cc21 (configuration not stated)	-6.9%	-37.0%	?	0.891µM*	28.2µM*
CNc1oc(C)nc1S(=O)(=O)c1ccc(C)cc1	44.7µM*	-1.5%	?	?	1.9%[0.0925 µM]
CCOC(=O)/C(=C/c1ccc(OC(=O)c2ccccc2)cc1)C(C)=O	?	4.3%	49.9%	8.5%	44.7µM*
S=c1nc(C23CC4CC(CC(C4)C2)C3)[nH][nH]1	56.2µM*	-5.7%	-30.9%	3.55µM*	-126.8%[59 µM]
CC[C@]1(O)C[C@@H]2CN(CCc3c([nH]c4ccccc34)[C@](C(=O)OC)(c3cc4c(cc3OC)N(C)[C@H]3[C@](O)(C(=O)OC)[C@@H](C(=O)OC)[C@@]5(CC)C=CCN6CC[C@@]43[C@@H]65)C2)C1	-23.8%	·	·	·	·
O=C(NCCc1ccc(O)cc1)c1ccc(Cl)cc1	7.9%	-1.9%[57.1 µM]	32.9%	8.7%	16.1%
O=C(Nc1ccc(N2CCOCC2)c(F)c1)c1cccs1	1.2%	-2.6%	28.0%	-18.6%	·
Cc1ccc(NC(=O)c2c3c(nc4ccccc24)CCC3)cc1S(=O)(=O)N(C)C	0.9%	?	-13.7%	-29.9%	-38.7%
COc1cc(CN2CCN(C(=O)CC(C)C)CC2)cc(OC)c1OC	?	28.2µM*	?	6.31µM*	?
O=C(NC(=S)Nc1cc(C(F)(F)F)ccc1N1CCOCC1)c1sc2ccccc2c1Cl	-9.3%	-28.8%	0.3%	-10.0%	-18.8%[59 µM]
COc1ccc(OC)c(NC(=O)Nc2nnc(N3CCC(C)CC3)s2)c1	-21.7%	?	6.3%	?	50.1µM*
Cc1cccc(NC(=O)CCc2ccccc2)c1	-19.0%	-1.7%	70.1%	-2.9%	-7.2%
SMILES	Sfp PPTase inh	BAZ2B inh	HP1b chromo inh	JMJD2A Tudor	G9a inh
Cn1cccc1/C=N/NC(=O)Cc1cccc2ccccc12	-9.5%	14.1µM*	-12.1%	?	?
CCOC(=O)Cc1csc(NC(=O)c2ccc(NC(C)=O)cc2)n1	-8.7%	-37.4%	16.3%	20µM*	?
CCCn1c(=O)c(C(=O)NCCCc2ccccc2)c(O)c2ccccc21	-3.3%	70.1%	179.2%	123.6%	305.6%
COc1ccc(C(=O)Nc2ccc3nc(C)sc3c2)cc1OC	16.5%	-25.5%	-1.9%	-27.0%	-5.1%[59 µM]
O=C1NC(=O)/C(=C\c2ccc(Cl)nc2)S1	-6.9%	?	22.2%	?	-30.8%
COc1ccc(N2C(=O)CC(Nc3cccc(C(C)=O)c3)C2=O)cc1OC (configuration not stated)	2.8%	4.1%	48.6%	-6.0%	17.8µM*
Cn1c(=O)[nH]c(=O)c2c1nc(N(CCO)Cc1ccccc1)n2CCCc1ccccc1	17.5%	-3.4%	57.5%	-14.3%	?
COc1ccc2[nH]c3c(=O)n(Cc4ccc(C(=O)N5CCCC5)cc4)c(=S)[nH]c3c2c1	7.6%	-20.6%	?	6.31µM*	7.94µM*
Cc1cc(C)c([N+](=O)[O-])cc1-c1ccc(/C=N/c2c(-c3ccco3)nc3ccccn23)o1	?	10µM*	?	6.31µM*	17.1%[0.501 µM]
Cc1ccc2c(c1)C(c1ccncc1)=NNC(c1cccnc1)=N2	-3.3%	-13.3%	14.3%	-4.8%	·
Cc1cc(C)cc(NC(=O)Cn2nnc(-c3nc(-c4ccncc4)no3)c2N)c1	·	?	72.1%	56.2µM*	-35.5%[59 µM]
CCOC(=O)c1ccc(NC(=O)c2nc[nH]c2C(=O)NC)cc1	8.1%	?	19.3%	?	?
COc1ccc(NC(=S)N2CCN(Cc3ccco3)CC2)c(OC)c1	7.3%	-0.7%	20.5%	-12.4%	-9.7%[59 µM]
N#CC(Cc1ccc(O)c(O)c1)C(=O)N1CCc2ccccc21 (configuration not stated)	·	·	·	·	7.08µM*
Cc1cc(C)n(CC(=O)NNC(=O)C2CC(=O)N(Cc3ccccc3Cl)C2)n1 (configuration not stated)	26.0%	-1.3%	35.7%	-3.7%	44.7µM*
O=C(COC(=O)CCc1ccccc1)NC12CC3CC(CC(C3)C1)C2	17.9%	11.4%	56.9%	20.0%	-1.2%[12.7 µM]
CC1=NN(c2nc(-c3ccc(C)cc3)cs2)C(=O)C1N=Nc1cccc(C)c1 (configuration not stated)	-8.6%	?	?	?	?
C#CCOCCOCCOCCNc1nc(N2CCN(C(=O)CCCCCCCCCCNC(=O)Cn3cc(CCCCCN)nn3)CC2)nc(N2CCN(C(=O)CCCCCCCCCCNC(=O)[C@H]([C@@H](C)CC)n3cc(CCCCN=C(N)N)nn3)CC2)n1	·	56.2µM*	?	56.2µM*	3.5%[2.33 µM]
Cc1cccc(NS(=O)(=O)c2nnc(NC(=O)c3ccc(Cl)cc3)s2)c1	26.7%	-1.6%	26.5%	-18.4%	?
CSCC[C@H](NC(=O)N1CCn2c1nc1ccccc12)C(=O)NCc1ccc(C)cc1	-7.0%	?	13.6%	-2.7%	31.6µM*
CCNc1oc(-c2ccccc2F)nc1S(=O)(=O)c1ccccc1	-8.5%	-21.2%	16.4%	-8.9%	44.7µM*
O=C(Oc1nsnc1N1CCCCC1)N1CCOCC1	-10.7%	1.3%	11.5%	-3.5%	3.6%[59 µM]
Cc1ccc(-c2cn(-c3ccccc3)c(SCC(N)=O)n2)cc1C	-18.3%	50.1µM*	-22.1%	?	?
CC(=O)c1ccc(NC(=O)C2CCCNC2=O)cc1 (configuration not stated)	16.1%	-20.7%	29.4%	-12.6%	-2.5%[59 µM]
